From PubChem BioAssay (NCATS) come the findings set out here.

Where “and” joins values, the source holds several entries; their conditions need not be identical. Equal entries are not always repeated. Inconclusive results are not listed. Values without a mark were called inactive. Calls of active or inactive are those of the source. Calls come from the whole dose curve; as a rule, active = well fitted curve in the direction sought with a large enough effect; inconclusive = small, poorly fitted or top-dose-only effect, or another doubt; inactive = no such curve, though single readings can be large; an effect the other way counts as inactive or inconclusive.

The viability is a read-out of living cells in per cent, often relative to untreated cells.

Test [1] concerns the target Cellular tumor antigen p53 (Homo sapiens) (UniProt P04637). The test is described as follows: Primary qHTS for small molecule compounds that upregulate eGFP-tagged delta133p53alpha (in N-terminal) cells. (AID 2060322).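 For activation: cells pre-induced with doxycycline then dosed without doxycycline; series mostly up to about 56 µM; 0% = DMSO vehicle and 100% = reference activator.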 Note: nearly all actives have a fitted effect of over 75% in size. Note: potency is the fitted concentration of half-maximal effect. Conditions: NCI-H358 eGFP-delta133p53alpha fluorescence, 24 h; activation: hits give high values. In a few lines:
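NCI-H358 cells pre-induced 24 h with 10 ng/ml doxycycline for eGFP-delta133p53alpha, plated dox-free and exposed 24 h at 37C to titrated compounds. Fixed, Hoechst-stained; gated GFP peak intensity by laser scanning cytometry, normalized to DMSO (0%) and 57.5 uM 5-azacytidine (100%).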

Test [2] concerns the target Aldehyde dehydrogenase, mitochondrial (Homo sapiens) (UniProt P05091). The test is described as follows: qHTS for Inhibitors of the Aldehyde Dehydrogenase Family (ALDH2) Primary screen (AID 2061308).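 Note: plate controls were vehicle for no effect and reference inhibitor for full effect; nearly all actives have a fitted effect of over 55% in size.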 On the technique in general: In qHTS, concentration-response curves come from the screen itself.
Test [3] deals with Retinaldehyde dehydrogenase 3 (Homo sapiens) (UniProt P47895). The test is described as follows: qHTS for Inhibitors of the Aldehyde Dehydrogenase Family (ALDH1A3) Primary screen (AID 2061315).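 Note: plate controls were DMSO vehicle for no effect and reference inhibitor for full effect.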
Test [4] is described as follows: BET inhibitor-based combinations targeting novel dependencies in MECOM-rearranged (r) AML: SET-2 cell line (AID 2202231).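 For viability: plate controls were DMSO treated cells for no effect and wells without cells for full effect.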 Note: nearly all actives have a fitted effect of over 35% in size. Note: potency is the fitted concentration of half-maximal effect. Conditions: SET-2 AML cells viability, CellTiter-Glo luminescence, 48 h; viability: hits give low values, concentration not given here. The method, boiled down: (§1)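 500 cells/well; 11-pt dose curve; 48 h, standard incubator; CellTiter-Glo luminescence after 15 min RT; DMSO/empty-well normalization; AUC plus Z-AUC (mean-centered within each line).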
In general terms: ATP-based viability assays read luminescence as a measure of living cells.

Test [5] in a line: BET inhibitor-based combinations targeting novel dependencies in MECOM-rearranged (r) AML: HNT-34 cell line (AID 2202234). Note: nearly all actives have a fitted effect of over 35% in size. Note: potency is the fitted concentration of half-maximal effect. The method, boiled down:
(§2)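 Cells were plated at 500 per well and exposed to each drug across an 11-point dose range for 48 hr at standard incubator conditions. Viability was read by CellTiter-Glo luminescence, and activity was expressed as AUC and per-cell-line Z-transformed AUC.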

Test [6] is described as follows: BET inhibitor-based combinations targeting novel dependencies in MECOM-rearranged (r) AML: UCSD-AML1 cell line (AID 2202235). Note: nearly all actives have a fitted effect of over 40% in size. Note: potency is the fitted concentration of half-maximal effect. The method, boiled down:
as §2

The nature of test [7]: BET inhibitor-based combinations targeting novel dependencies in MECOM-rearranged (r) AML: AML-194 cell line (AID 2202237; note: nearly all actives have a fitted effect of over 40% in size; note: potency is the fitted concentration of half-maximal effect). In a few lines: as §1
The nature of test [8]: BET inhibitor-based combinations targeting novel dependencies in MECOM-rearranged (r) AML: AML-191 cell line (AID 2202236; note: nearly all actives have a fitted effect of over 35% in size; note: potency is the fitted concentration of half-maximal effect). The method, boiled down: as §1
A short description of test [9]: BET inhibitor-based combinations targeting novel dependencies in MECOM-rearranged (r) AML: MV-4-11 cell line (AID 2202233). Note: nearly all actives have a fitted effect of over 45% in size. Note: potency is the fitted concentration of half-maximal effect. The method, boiled down:
as §2

Chain of Cellular tumor antigen p53 (Homo sapiens) (P04637 whole entry, looked up): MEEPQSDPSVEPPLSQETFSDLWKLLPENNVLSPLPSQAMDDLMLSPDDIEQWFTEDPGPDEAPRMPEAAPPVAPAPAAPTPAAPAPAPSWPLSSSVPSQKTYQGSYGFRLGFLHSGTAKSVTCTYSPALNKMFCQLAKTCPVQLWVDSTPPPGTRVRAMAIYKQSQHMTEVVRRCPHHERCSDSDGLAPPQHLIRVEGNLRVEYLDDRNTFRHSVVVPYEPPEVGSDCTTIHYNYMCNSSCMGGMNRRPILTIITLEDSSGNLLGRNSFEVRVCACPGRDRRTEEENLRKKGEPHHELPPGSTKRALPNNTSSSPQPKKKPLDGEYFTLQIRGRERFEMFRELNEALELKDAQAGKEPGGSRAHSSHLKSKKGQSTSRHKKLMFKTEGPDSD

As for `CN1CCN(c2ccc(-c3cccc(CN4CCOCC4)c3)cc2NC(=O)c2c[nH]c(=O)cc2C(F)(F)F)CC1`, the activation in test [1] is -14.5%. Besides, the Potency result in test [2], in test [3], in test [5], in [6] and in [7] was “inactive” each time. In test [4], the viability was 120%.

As for `Cn1ncnc1[C@H]1c2n[nH]c(=O)c3cc(F)cc(c23)N[C@@H]1c1ccc(F)cc1`, in [1], the activation is -4.3% and 20.1%. Moreover, the Potency entry in [2] and in test [3] was “inactive” throughout. The Potency in test [4] is 3.72 µM (active); in test [5], 0.166 µM (active); in [8] it was 1.86 µM (active); in test [7], 1.86 µM (active).

Regarding `O=C(O)c1ccc(CCCc2ccc(OCCc3ccc(F)cc3)cc2)o1`, the activation in test [1] was -3.57%. For the same compound, the Potency result in test [2], in test [3], in test [5], in [6] and in test [8] was “inactive” in each case. In test [4], the Potency is 20.9 µM (active).

As to `COc1cc(Nc2nc3ccccc3nc2NS(=O)(=O)c2ccc(NC(=O)c3ccc(C)c(OC)c3)cc2)cc(OC)c1`, the activation in [1] was -16.4% and -17%. The Potency result in [2], in test [3], in test [6] and in [7] was “inactive” throughout. Also, in test [4], the viability is 111%.

On to `O=c1[nH]c(-c2ccc(C(F)(F)F)cc2)nc2c1CSCC2`, for which the activation in [1] is 25.7% and -15.7%. Also, the Potency result in test [2], in [3], in test [5], in [6], in test [8] and in test [7] was “inactive” each time. Besides, the viability in test [4] was 95.3%.

`O=C(NCCCNC(=O)c1ccc[nH]c1=O)c1cc(-c2ccccc2)on1`: the activation in test [1] is -2.33%. Also, the Potency entry in test [2] and in [3] was “inactive” throughout. The Potency is 13.2 µM (active) in test [4], 8.33 µM (active) in [9] and 14.8 µM (active) in test [7].

On to `NC(=O)c1cnc(-c2ccc(C3(N)CCC3)cc2)c(-c2ccccc2)c1`, for which the activation in test [1] was 29% and -2.68%. Further, the Potency result in test [2], in test [3], in [8] and in [7] was “inactive” throughout. In [4], the viability was 104%. Moreover, the Potency was 3.32 µM (active) in [9] and 1.32 µM (active) in test [6].

Turning to `Cc1cc(CS(=O)(=O)c2ccccc2)cc(OCc2ccc(CN3CCC[C@@H]3CO)cc2)c1`, the activation in [1] was 3.67%. Further, the Potency entry in test [2] and in test [3] was “inactive” in each case. The viability in [4] is 87.8%. Also, the Potency was 10.5 µM (active) in [9] and 18.6 µM (active) in test [7].

Regarding `CS(=O)(=O)N(Cc1ccco1)CC(O)Cn1c2ccccc2c2ccccc21` (centres undefined), in [1], the activation was -2.66%. For the same compound, the Potency entry in test [2], in test [3], in [5], in test [6], in test [8] and in test [7] was “inactive” throughout. Further, the viability in test [4] was 98.8%.

`CCc1c2c(nc3ccc(O)cc13)-c1cc3c(c(=O)n1C2)COC(=O)[C@]3(O)CC`: the Potency in [1] was 1.51 µM (active); in test [4], 0.0166 µM (active); in test [9], 0.0093 µM (active); in test [6], 0.0083 µM (active); in test [8], 0.0093 µM (active); in test [7], 0.0118 µM (active). The Potency result in [2] and in test [3] was “inactive” each time.

`Cn1cc(-c2ccc3c(c2)CCN3C(=O)Cc2cccc(C(F)(F)F)c2)c2c(N)ncnc21`: the activation in test [1] is -11.6%. Also, the Potency result in test [2], in test [3] and in test [7] was “inactive” throughout. In [4], the viability is 105%. Moreover, the Potency in test [9] is 9.34 µM (active); in [8], 18.6 µM (active).

For the compound `CC(C)[C@H](CO)Nc1nc(Nc2ccc(C(=O)O)c(Cl)c2)c2ncn(C(C)C)c2n1`, the activation in [1] was 6.33%. Moreover, the Potency result in test [2], in test [3], in test [5], in test [6], in test [8] and in [7] was “inactive” each time. Moreover, the viability in test [4] is 109%.

As to `COc1cc2c(cc1OC)CN(CCc1ccc(NC(=O)c3cc(OC)c(OC)cc3NC(=O)c3cnc4ccccc4c3)cc1)CC2`, the activation in [1] was 1.67%. Also, the Potency entry in [2], in [3], in test [9], in test [6], in test [8] and in test [7] was “inactive” in each case. Moreover, the viability in test [4] was 119%.

With `Nc1ncnc2c1c(COc1cccc(Cl)c1)nn2C1CCOCC1`, the activation in [1] was 15.2%. Besides, the Potency entry in [2], in [3], in test [6] and in test [8] was “inactive” each time. Further, the viability in test [4] is 99.8%.

As for `CNc1nc(Nc2cnn([C@H]3CCN(C4COC4)C[C@@H]3F)c2Cl)ncc1C(F)(F)F`, the activation in [1] is -10.7% and -17.9%. The Potency result in test [2], in test [3] and in [7] was “inactive” throughout. Moreover, the viability in test [4] was 94.3%. Also, the Potency in [9] is 1.32 µM (active); in [8], 16.6 µM (active).

`Cn1ncc(Cl)c1-c1cc(C(=O)N[C@H](CN)Cc2cccc(F)c2)sc1Cl`: the Potency is 30.1 µM (active) in test [1]; 9.34 µM (active) in test [4]; 16.6 µM (active) in test [5]; 16.6 µM (active) in [8]; 18.6 µM (active) in [7]. The Potency result in [2] and in [3] was “inactive” each time.

On to `CN(C)CCOc1cc(-c2cn[nH]c2)ccc1NC(=O)C1COc2ccccc2O1` (centres undefined), for which the activation in test [1] was -38.5% and -11.6%. For the same compound, the Potency result in test [2], in test [3], in test [5] and in [6] was “inactive” in each case. In addition, the viability in test [4] was 92.6%.

As to `Nc1ncnc2c1C(=O)N(c1ccc(C3CCC(CC(=O)O)CC3)cc1)CCO2` (centres undefined), the activation in [1] is 18.6%. Besides, the Potency result in test [2], in test [3], in test [9], in test [6], in test [8] and in [7] was “inactive” throughout. In addition, the viability in test [4] is 105%.

Take `Cn1cc(-c2c[nH]c3ncnc(N4CCOCC4)c23)cn1`: the activation in test [1] was -7.14%. Also, the Potency result in [2], in [3] and in test [7] was “inactive” in each case. For the same compound, the viability in test [4] is 112%. The Potency in test [9] is 11.8 µM (active).
